Screens: PubChem, several laboratories
The sample as a whole holds a higher share of hits than the screen did.
D1 allo mod = D1 dopamine receptor (human) allosteric modulation. P21728. HEK293 D1, CRE-luciferase, dopamine EC30 potentiation; actives deviate in either direction. B-score at 10 µM. hit rate 5.9% among 58,000;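 active = luminescence count or its row- and column-corrected plate score outside the 99.7% band of the plate's sample wells, on either side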
Target sequence (P21728 whole entry, looked up): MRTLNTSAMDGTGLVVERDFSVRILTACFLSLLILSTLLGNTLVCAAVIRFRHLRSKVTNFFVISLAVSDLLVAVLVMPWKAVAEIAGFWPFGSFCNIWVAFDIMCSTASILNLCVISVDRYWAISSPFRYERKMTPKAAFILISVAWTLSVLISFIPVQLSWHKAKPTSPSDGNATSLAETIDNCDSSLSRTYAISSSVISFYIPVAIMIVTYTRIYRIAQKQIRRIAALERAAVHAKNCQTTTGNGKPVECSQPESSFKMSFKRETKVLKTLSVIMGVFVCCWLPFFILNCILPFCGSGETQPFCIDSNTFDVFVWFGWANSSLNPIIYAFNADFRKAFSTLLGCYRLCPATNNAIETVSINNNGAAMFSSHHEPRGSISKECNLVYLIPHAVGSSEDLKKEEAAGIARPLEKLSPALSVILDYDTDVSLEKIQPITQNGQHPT
BAP1 inh = inhibitors of human BAP1 deubiquitinase; recombinant BAP1, Ub-AMC hydrolysis fluorescence kinetic; hits give low values; calls only at 20 µM; hit rate 0.48% among 72,000; AID 436;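 active = activity remaining at or below 50% of control, provided the compound also passes the data quality filters; inactive = the rest, including low values that fail the filters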
DAT uptake mod = changed human dopamine transporter uptake under cocaine IC80; Q01959; LLC-PK1 hDAT cells, [14C]-dopamine uptake with cocaine IC80; actives deviate in either direction; B-score at 10 µM; hit rate 1.3% among 110,000; AID 449768;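 active = Z score or B-score, a plate-position-corrected score, falls beyond the plate's 99.7% confidence bounds, in either direction; inactive = both scores lie inside the 99.7% bounds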
Large screens that a line does not name were inactive.

COc1cc2c(C(=O)N3CCN(C4CCCCC4)CC3)cn(CC(C)C)c(=O)c2cc1OC	D1 allo mod -5.7
O=C(CSc1nc2ccccc2[nH]1)Nc1ccccc1N1CCOCC1	none (no result: D1 allo mod)
Cc1ccc(C(=O)Nc2c(C)ccc3nsnc23)cc1	none (no result: D1 allo mod, DAT uptake mod)
CC(C)(C)C1CCc2c(sc(NC(=O)c3cc4n(n3)C(C(F)(F)F)CC(c3cccs3)N4)c2C#N)C1 (stereo not drawn)	none (no result: D1 allo mod, DAT uptake mod)
c1ccc(Cc2nnc3sc(-c4ccncc4)nn23)cc1	none
Clc1ccccc1-c1nn2c(-c3ccccn3)nnc2s1	none (no result: D1 allo mod)
CN(C)c1ccc(N/C=C/C(=O)c2ccccc2)cc1	D1 allo mod -4.4 (not shown: BAP1 inh)
Cc1nc(NC(=O)c2csc3ccccc23)sc1C	D1 allo mod -3.4
O=C(Nc1ccc(NC(=O)c2ccco2)nc1)c1ccccn1	D1 allo mod -4.1 (no result: BAP1 inh)
CC1(C)CC(=C2C3C=CC2C2C(=C4CC(C)(C)NC(C)(C)C4)C=CC32)CC(C)(C)N1 (stereo not drawn)	none (no result: D1 allo mod, DAT uptake mod)
COc1cc(NC(=O)c2cnn3c(C(F)(F)F)cc(-c4ccc(F)cc4)nc23)cc([N+](=O)[O-])c1	none (no result: D1 allo mod, DAT uptake mod)
Cc1cc(-c2ccccc2)n(-c2cc(N3CCCCC3)ncn2)n1	none (no result: D1 allo mod, DAT uptake mod)
C/C(=N/O)c1ccccn1	DAT uptake mod -4.6 (no result: D1 allo mod, BAP1 inh)
Cc1c(C(=O)O)sc(=S)n1C	none (no result: D1 allo mod, DAT uptake mod)
COC(=O)c1nn(-c2ccccc2)c(Sc2ccc(OC)cc2)c1/C=N/O	none (no result: D1 allo mod, BAP1 inh)
Clc1ccc(Cc2nn[nH]n2)cc1	none (no result: D1 allo mod, DAT uptake mod)
NC1=NC2(CCC(c3ccccc3)CC2)n2c(nc3ccccc32)N1 (stereo not drawn)	none (no result: DAT uptake mod)
Cc1ccccc1NC(=O)N1CCCC(c2nc(-c3ccc(C(C)C)cc3)no2)C1 (stereo not drawn)	none
O=c1oc2ccc([N+](=O)[O-])cc2cc1-c1csc(Nc2ccccc2F)n1	none (no result: D1 allo mod, DAT uptake mod)
Cc1ccc(C)c(C(=O)CSc2n[nH]c(C(C)C)n2)c1	D1 allo mod -5.99
Cc1ccccc1N(CC(=O)N/N=C/c1cc(C)n(-c2ccccc2C)c1C)S(C)(=O)=O	DAT uptake mod -2.69 (no result: D1 allo mod, BAP1 inh)
O=C(CSc1nc2ccccc2o1)Nc1nc2c(s1)CCCC2	D1 allo mod -2.42 (no result: DAT uptake mod)
O=C(O)c1cccc(NS(=O)(=O)c2cccc(S(=O)(=O)c3ccc(Cl)cc3)c2)c1	none (no result: D1 allo mod, DAT uptake mod)
COc1ccc(-n2cnc3cc(NCc4ccccn4)ccc32)cc1	none (no result: D1 allo mod, BAP1 inh)
CCCC(=O)C1=C(O)C(C(=O)OC)C(C)(C)CC1=Nc1cccc2ccccc12 (stereo not drawn)	DAT uptake mod 3 (no result: D1 allo mod, BAP1 inh)
Cc1ccccc1NC(=O)c1sc2nc3c(c(-c4ccco4)c2c1N)CCC3	none (no result: D1 allo mod, BAP1 inh)
CCn1cc(C(=O)NCCCN2CC(C)CC(C)C2)c(=O)c2cc(S(=O)(=O)N(C)C)ccc21 (stereo not drawn)	none
N#Cc1cc2c(nc1SCC(O)CS(=O)(=O)Cc1ccccc1)CCCC2 (stereo not drawn)	D1 allo mod -3.55
COc1ccc(C(=O)Nc2cccc(NC(=O)c3cccc(Cl)c3)c2)cc1OC	none (no result: D1 allo mod, DAT uptake mod)
COc1ccccc1/C=N/NC(=O)CC(=O)Nc1ccc(Cl)c(Cl)c1	none (no result: D1 allo mod, BAP1 inh)
CCOc1cc(C2C(C(=O)OCc3ccccc3)=C(C)NC3=C2C(=O)CC(c2ccccc2)C3)ccc1O (stereo not drawn)	none (no result: D1 allo mod, DAT uptake mod)
CCc1ccc(C2NC(=O)NC(C)=C2C(=O)OCCOc2ccccc2)cc1 (stereo not drawn)	none (no result: D1 allo mod, DAT uptake mod)
Cc1ccc2cccc(Oc3cnccn3)c2n1	DAT uptake mod -1.9
COc1cc(-c2nc(S(=O)(=O)c3ccc(Cl)cc3)c(N3CCOCC3)o2)cc(OC)c1OC	none
Cc1ccc(Cl)cc1NC(=O)COc1cc(C)c(Cl)c(C)c1	none (no result: D1 allo mod, DAT uptake mod)
CCC(=O)Nc1cc(-c2nn(C)c(=O)c3ccccc23)ccc1OC	none
O=C(Oc1ccc(O)c2c1C(=O)c1ccccc1C2=O)c1ccccc1	none (no result: D1 allo mod, DAT uptake mod)
CCCCC1=CC2=CC(=O)C(C)(OC(=O)CC)C(=O)C2=CN1c1ccccc1 (stereo not drawn)	DAT uptake mod -2.9 (no result: D1 allo mod, BAP1 inh)
Cc1ccc(-n2c(SCC(N)=O)nc3c([nH]c4ccccc43)c2=O)cc1	D1 allo mod -4.1
c1ccc(CCCNc2ncnc3nc[nH]c23)cc1	none
COc1ccc(-n2c(SCC(N)=O)nnc2-c2ccc(NS(=O)(=O)c3ccc(C)cc3)cc2)cc1	none (no result: D1 allo mod, BAP1 inh)
O=C(NCc1ccccc1)c1ccc(Cl)c(S(=O)(=O)N2CCOCC2)c1	none (no result: D1 allo mod, DAT uptake mod)
CC(C)n1cnc2c(Nc3ccc(C(=O)O)cc3)nc(Cl)nc21	DAT uptake mod -4 (no result: D1 allo mod, BAP1 inh)
CCOC(=O)C1CCCN(C(=O)Cc2ccc(Cl)cc2)C1 (stereo not drawn)	none (no result: D1 allo mod, BAP1 inh)
c1ccc(-n2c(SCC3CCCCO3)nnc2-c2cnccn2)cc1 (stereo not drawn)	none
CCN(CC)S(=O)(=O)c1cc(C(=O)Nc2cc(Cl)ccc2N2CCN(C)CC2)ccc1Cl	DAT uptake mod 2.9 (no result: D1 allo mod, BAP1 inh)
O=C(CN1CCCN(S(=O)(=O)c2ccc(F)cc2)CC1)Nc1ccccc1Br	DAT uptake mod 3.2
O=C(CSc1nnc(-c2ccco2)n1Cc1ccccc1)c1ccccc1	DAT uptake mod 3.4
O=C(c1ccc(Cl)c(S(=O)(=O)Nc2ccc(F)cc2)c1)N1CCN(c2ccccn2)CC1	none (no result: D1 allo mod, BAP1 inh)
CCOc1ccccc1N(CC(=O)N1CCCCCC1)S(C)(=O)=O	D1 allo mod -3.82
